Measured potencies and affinities stand elsewhere. Records with an inconclusive call do not appear. Active and inactive are the calls of the source.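 Rule for the calls: active = samples whose fitted half-maximal inhibition concentration is no more than ten times the top valid dose tested; inconclusive = flat response between -70 and -30, or invalid curve fit; inactive = flat within 30 of zero, potency above limit, or signal rising.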
Each molecule was assayed against Trypsin (Sus scrofa) (UniProt P00761) (assay: porcine trypsin inhibitors, dose response, selectivity assay for Rce1 protease inhibitor project, biochemical, quenched peptide fluorescence, cherry-pick (AID 488789;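 note: more negative means stronger trypsin inhibition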)). Conditions: quenched peptide cleavage fluorescence; series mostly up to 10 µM; activity change, negative = inhibition: at the top concentration.
Trypsin (Sus scrofa), sequence (P00761 whole entry, looked up): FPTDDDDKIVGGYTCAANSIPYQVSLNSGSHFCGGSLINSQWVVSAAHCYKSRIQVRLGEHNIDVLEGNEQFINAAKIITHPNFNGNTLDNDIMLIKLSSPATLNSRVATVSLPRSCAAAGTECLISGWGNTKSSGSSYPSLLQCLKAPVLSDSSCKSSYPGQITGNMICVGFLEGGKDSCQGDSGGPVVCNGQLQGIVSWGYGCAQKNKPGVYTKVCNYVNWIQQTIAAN

Activity change, negative = inhibition, inactive:
COc1cc2ccccc2cc1C(=O)N(CCN(C)C)c1nc2ccc(C)cc2s1 -0.713%
COC(C/C=C/C(=O)[C@H](C)OCc1ccccc1)OC 6.3%
Nc1nnnn1/N=C/c1ccccc1OCc1ccc(Cl)cc1Cl 0.248%
c1coc(-c2ccnc3ncnn23)c1 7.79%
COc1ccc2cc(C(=O)C3CCCN(C(=O)c4cc(=O)n(C)c(=O)n4C)C3)ccc2c1 (configuration not stated) -7.43%
CSc1ccc(/C=C/C(=O)OCC(=O)NC(C)C)cc1 3.28%
CN(C)c1cc(O)c(C(=S)Nc2ccccc2)c(N(C)C)c1 -3.16%
Cc1cccc2sc(N(CCN(C)C)C(=O)c3ccc4ccccc4c3)nc12 2.05%
C[n+]1c2n(c3ccccc31)N=C(c1cc(C(C)(C)C)c(O)c(C(C)(C)C)c1)CS2 5.04%
O=C(Nc1sc2c(c1C(=O)c1ccc(Cl)cc1)CCCC2)c1cccnc1 13.8%
COc1cccc(-c2cc(C(F)(F)F)n3ncc(S(=O)(=O)c4ccccc4)c3n2)c1 3.61%
COc1cccc(C(=O)Nc2nnc(SCC(=O)NC3CCCC3)s2)c1 -6.24%
O=C(c1cnc(Cl)c(Cl)c1)N1CCC(Cc2ccccc2)CC1 5.08%
CC(C)NCC(O)COCCOc1ccc(Br)cc1 (configuration not stated) 11.8%
O=C1CN(C(=O)NCC(=O)N2CCCC2)c2ccccc2N1 0.151%
O=C(COc1ncnc2cc([N+](=O)[O-])ccc12)NC(=O)NC1CCCCC1 2.26%
CC1CCN(Cc2c(C(=O)N/N=C/c3cccc(C(F)(F)F)c3)nnn2-c2nonc2N)CC1 4.51%
O=C(Nc1ccc(F)cc1)Oc1ccccc1N1CCOCC1 -3.6%
COc1ccc(-n2nc(C(=O)NCC(=O)N3CCC(C)CC3)c3ccccc3c2=O)cc1 3.6%
O=C(Nc1ccc(N2CCOCC2)c(Cl)c1)c1cc2ccccc2o1 8.34%
Cc1ccc2c(c1)sc[n+]2Cc1ccccc1 3.87%
CC1(c2nnc(-c3cccc(Cl)c3)o2)CC(c2cccc(F)c2)=NO1 (configuration not stated) 5.97%
COc1ccc(C2/C=C\CN(C(=O)c3ccc(C)cc3)[C@H](Cc3ccccc3)C(=O)N2Cc2ccc(F)cc2)cc1 (some centres not stated) 6.08%
COc1ccc(Cl)cc1C(=O)Nc1ccc2c(c1)OCO2 -2.45%
CCCN(CCC)CCNC(=O)c1cc2c(-c3ccc(Cl)cc3)nn(C)c2s1 5.01%
O=S(=O)(c1ccc(-c2csc(Nc3ccc(F)cc3)n2)cc1)N1CCCC1 -4.3%
CN(C)C(=O)COc1ccc2ccc(=O)oc2c1 -6.92%
COc1cccc(-c2c(C(=O)N/N=C/c3sccc3C)nnn2-c2nonc2N)c1 -3.67%
CN(C)CCCN(C(=O)c1cc(-c2cccs2)nc2ccccc12)c1nc2ccc(F)cc2s1 -3.8%
CN(C)CCN(C(=O)c1ccc2ccccc2c1)c1nc2ccc(F)cc2s1 2.44%
CN(C)S(=O)(=O)c1ccc(NC(=O)/C=C/c2ccccc2Cl)cc1 2.22%
CS(=O)(=O)Cc1ccc(C(=O)N(CCc2ccccc2)Cc2ccccc2)cc1 10.6%
COc1cc(C(=O)OCC(=O)Nc2ccc(SC(F)F)cc2)cc(OC)c1OC 1.57%
CCOc1cccc(-c2c(C(=O)N/N=C/c3c(F)cccc3Cl)nnn2-c2nonc2N)c1 2.04%
CCN(CC)c1ccc(/C=N/NC(=O)C(O)(c2ccccc2)c2ccccc2)o1 15.6%
COc1ccccc1/C=C/C=N/NC(=O)CN1CCN(S(=O)(=O)c2ccc(C)cc2)CC1 -1.16%
CCOC(=O)c1cc(-c2ccccc2)sc1NC(=O)C(C)Sc1nnnn1C (configuration not stated) 7.62%

— PubChem BioAssay AID488789 (Broad Institute, 2010)
